According to PubChem BioAssay (NCI):
Several values for one entry are separate records, joined by “and”; a condition that tells them apart may be missing. Equal entries are not always repeated. About 83,000 compounds went through this panel and 20% of them were active in at least one assay; those are over-represented in the sample as a whole.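 Percent growth is the endpoint: 0 to 100 indicates growth inhibition (40 means 60% inhibition), 0 means no net growth, and negative values indicate cell death.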 Activity calls are given as the source filed them. Rule for the calls: active = growth percent below 10; inactive = the rest.

What was measured:
Assay in all cases: NCI-60 one-dose screen, 48 h (100 = growth as untreated, 0 = no growth, -100 = all killed)
Conditions in all cases: 10 µM unless noted
HCT-15 colon = test system: HCT-15 colon
HT29 colon = test system: HT29 colon
SNB-75 CNS = test system: SNB-75 CNS
SNB-19 CNS = test system: SNB-19 CNS
U251 CNS = test system: U251 CNS
PC-3 prostate = test system: PC-3 prostate
SK-MEL-5 melanoma = test system: SK-MEL-5 melanoma
UACC-62 melanoma = test system: UACC-62 melanoma
LOX IMVI melanoma = test system: LOX IMVI melanoma
SK-MEL-28 melanoma = test system: SK-MEL-28 melanoma

Measured: growth

C=CCNC(=O)Cc1c(-c2ccc(OC)cc2)oc2c(OC)c3c(c(OC)c12)OCO3
inactive: HCT-15 colon 86.7% | HT29 colon 86.5% | SNB-75 CNS 96.4% | SNB-19 CNS 95.3% | U251 CNS 105% | PC-3 prostate 95.2% | SK-MEL-5 melanoma 96.3% | UACC-62 melanoma 89% | LOX IMVI melanoma 93% | SK-MEL-28 melanoma 109%

N#CC1C(=O)c2ccccc2C1c1ccccc1 (stereo not given)
inactive: HCT-15 colon 101% and 95.5% | HT29 colon 114% and 110% | SNB-75 CNS 89.5% and 93.2% | SNB-19 CNS 97.1% and 98.5% | U251 CNS 98.6% and 99.8% | PC-3 prostate 111% and 116% | SK-MEL-5 melanoma 96.8% and 103% | UACC-62 melanoma 100% and 101% | LOX IMVI melanoma 91.5% and 98.1% | SK-MEL-28 melanoma 107% and 117%

COc1nc(=O)n(C2C=CC(=O)O2)cc1F (stereo not given)
inactive: HCT-15 colon 58.5% | HT29 colon 55.8% | SNB-75 CNS 90.2% | SNB-19 CNS 97.8% | U251 CNS 103% | PC-3 prostate 110% | SK-MEL-5 melanoma 94.9% | UACC-62 melanoma 59.7% | LOX IMVI melanoma 64.9% | SK-MEL-28 melanoma 96%

COc1ccc(C/C(C)=C(/c2ccc(OCCN3CCCCCC3)cc2)c2ccc(OC(=O)c3ccccc3)cc2)cc1
inactive: HCT-15 colon 100% | HT29 colon 89.9% | SNB-75 CNS 110% | SNB-19 CNS 102% | U251 CNS 107% | PC-3 prostate 101% | SK-MEL-5 melanoma 109% | UACC-62 melanoma 99.1% | LOX IMVI melanoma 90.7% | SK-MEL-28 melanoma 106%

CCOC(=O)C(=CCC(C)C)C(=O)OCC
inactive: HCT-15 colon 100% | HT29 colon 104% | SNB-75 CNS 93.1% | SNB-19 CNS 98.7% | U251 CNS 98.8% | PC-3 prostate 95.5% | SK-MEL-5 melanoma 103% | UACC-62 melanoma 93% | LOX IMVI melanoma 93.3% | SK-MEL-28 melanoma 107%

Nc1ccc(-c2ccc(N)c(Br)c2)cc1Br
inactive: HCT-15 colon 29.3% | HT29 colon 32% | SNB-75 CNS 29.8% | SNB-19 CNS 52.4% | U251 CNS 45.6% | PC-3 prostate 57.4% | SK-MEL-5 melanoma 45.8% | UACC-62 melanoma 33.5% | LOX IMVI melanoma 40.3% | SK-MEL-28 melanoma 58.4%

COC(=O)c1nc(-c2ccccc2)oc1S(=O)(=O)N(C)CCO
inactive: HCT-15 colon 42.5% | HT29 colon 35.7% | SNB-75 CNS 95.5% | SNB-19 CNS 92.3% | U251 CNS 82.7% | PC-3 prostate 63.2% | SK-MEL-5 melanoma 96% | UACC-62 melanoma 77.2% | LOX IMVI melanoma 71.6% | SK-MEL-28 melanoma 69.8%

COc1ccc(C2Nc3nc(SC)nc(N)c3N=C3c4ccccc4CCC32)cc1 (stereo not given)
inactive: HCT-15 colon 75.9% | HT29 colon 69.9% | SNB-75 CNS 92.5% | SNB-19 CNS 104% | U251 CNS 95% | PC-3 prostate 54.7% | SK-MEL-5 melanoma 80.2% | UACC-62 melanoma 85.3% | LOX IMVI melanoma 89.9% | SK-MEL-28 melanoma 103%

COc1c(NC=O)c2c(c([N+](=O)[O-])c1OC)C(=O)OC2
inactive: HCT-15 colon 115% and 90.4% | HT29 colon 102% and 112% | SNB-75 CNS 89.1% and 62.6% | SNB-19 CNS 102% and 99.5% | U251 CNS 99.9% and 101% | PC-3 prostate 90.7% and 102% | SK-MEL-5 melanoma 112% and 95.4% | UACC-62 melanoma 104% and 93.7% | LOX IMVI melanoma 103% | SK-MEL-28 melanoma 111% and 103%

CCOC(=O)c1cnn(CC(O)CC)c1NC(=O)NCc1ccccc1C(F)(F)F (stereo not given)
inactive: HCT-15 colon 103% | HT29 colon 86.5% | SNB-75 CNS 96% | SNB-19 CNS 104% | U251 CNS 101% | PC-3 prostate 90.8% | SK-MEL-5 melanoma 97.6% | UACC-62 melanoma 88.5% | LOX IMVI melanoma 95.5% | SK-MEL-28 melanoma 108%

COc1ccc2c(O)c(/C=C3\N=Nc4nc(C)ccc43)oc2c1CC1CCNCC1
active: UACC-62 melanoma -26.3% | LOX IMVI melanoma 5.08% | SK-MEL-28 melanoma -68.4%
inactive: HCT-15 colon 93.3% | HT29 colon 31.6% | SNB-75 CNS 25.2% | SNB-19 CNS 57.5% | U251 CNS 21.4% | PC-3 prostate 69.2% | SK-MEL-5 melanoma 81.1%

O=C(Nc1ccc(Cl)c(Cl)c1)Nc1ccc(Cl)c(Cl)c1
-97.2% (active) and 34.6% (inactive): SK-MEL-5 melanoma
-78.8% (active) and 34.9% (inactive): SK-MEL-28 melanoma
-84.3% (active) and 13.3% (inactive): U251 CNS
-80.2% (active) and 11.1% (inactive): PC-3 prostate
active: HT29 colon -82.6% and 7.52% | LOX IMVI melanoma -89.4% and 9.39%
-94.2% (active) and 38.3% (inactive): SNB-75 CNS
-62% (active) and 26.5% (inactive): SNB-19 CNS
-89.2% (active) and 12.2% (inactive): UACC-62 melanoma
-16.7% (active) and 18.2% (inactive): HCT-15 colon
